PubChem BioAssay AID1159580 (chemical genetic matrix, 2015)
Several values for one entry are separate records, joined by “and”; a condition that tells them apart may be missing. Equal values may be shown once. Out of some 5,500 compounds screened, about 2,000 (36%) were called active. About 18% were inconclusive and are not listed. Cut-off read from the data, not from the text of the source: active = normalized growth mostly below about 0.91 (no sharp cut-off); inconclusive = no clear call, values can overlap the other calls; inactive = mostly above about 0.92. The list shows a part of the results.

Assay: chemical genetic growth profiling, strain panel (AID 1159580);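 note: tested at 20 µM; growth read once vehicle control cultures reached saturation at 30 °C; 1 = growth at the plate median or of vehicle wells; lower values mean less growth of the strain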
Settings: S. cerevisiae deletion strains, growth OD

Measured: normalized growth

CCOC(=O)C(C)(C)Oc1ccc(Cl)cc1
inactive: locus YAL013W, strain DEP1, active compounds read low 1.01 and 0.989 | locus YAL021C, strain ccr4, active compounds read low 0.996 | locus YAL026C, strain drs2, active compounds read low 0.989 | locus YAL030W, strain snc1, active compounds read low 0.976 | locus YAL040C, strain CLN3, active compounds read low 0.985 | locus YBL061C, strain skt5, active compounds read low 0.978 | locus YBR009C, strain hhf1, active compounds read low 0.982 | locus YBR021W, strain FUR4, active compounds read low 0.988 | locus YBR023C, strain chs3, active compounds read low 0.985 | locus YBR171W, strain sec66, active compounds read low 0.973 | locus YBR229C, strain ROT2, active compounds read low 1.01 | locus YBR231C, strain swc5, active compounds read low 0.977 | locus YBR279W, strain paf1, active compounds read low 0.986 | locus YCL011C, strain gbp2, active compounds read low 0.991 | locus YCL016C, strain dcc1, active compounds read low 0.986 | locus YCL029C, strain bik1, active compounds read low 1 | locus YCL061C, strain MRC1, active compounds read low 0.98 | locus YCL069W, strain vba3, active compounds read low 0.981 | locus YCR088W, strain abp1, active compounds read low 0.984 | locus YDL005C, strain med2, active compounds read low 0.972 | locus YDL035C, strain GPR1, active compounds read low 1.01 | locus YDL040C, strain nat1, active compounds read low 0.979 | locus YDL074C, strain BRE1, active compounds read low 1.02 | locus YDL101C, strain DUN1, active compounds read low 0.999 | locus YDL134C, strain PPH21, active compounds read low 0.999 | locus YDL185W, strain tfp1, active compounds read low 1.01 | locus YDL192W, strain arf1, active compounds read low 1.01 | locus YDR001C, strain nth1, active compounds read low 0.983 | locus YDR069C, strain doa4, active compounds read low 0.984 | locus YDR101C, strain arx1, active compounds read low 0.99 | locus YDR137W, strain rgp1, active compounds read low 0.964 | locus YDR150W, strain NUM1, active compounds read low 1 | locus YDR159W, strain sac3, active compounds read low 0.945 | locus YDR162C, strain NBP2, active compounds read low 1.01 | locus YDR195W, strain ref2 0.954 | locus YDR297W, strain sur2, active compounds read low 0.982 | locus YDR318W, strain mcm21, active compounds read low 1 | locus YDR334W, strain swr1, active compounds read low 0.987 | locus YDR335W, strain msn5, active compounds read low 0.986 | locus YDR388W, active compounds read low 0.995 | locus YDR392W, strain spt3, active compounds read low 0.87 | locus YDR502C, strain sam2, active compounds read low 0.996 | locus YEL003W, strain gim4, active compounds read low 0.992 | locus YEL037C, strain rad23, active compounds read low 1.02 | locus YEL061C, strain CIN8 (second series), active compounds read low 0.981 | locus YEL061C, strain CIN8, active compounds read low 1.01 | locus YER002W, strain NOP16, active compounds read low 0.998 | locus YER015W, strain faa2, active compounds read low 0.971 | locus YER016W, strain bim1, active compounds read low 0.984 | locus YER110C, active compounds read low 0.992 | locus YER111C, strain swi4, active compounds read low 0.985 | locus YER155C, strain BEM2 (second series), active compounds read low 0.922 | locus YER155C, strain BEM2, active compounds read low 1 | locus YER167W, strain BCK2, active compounds read low 0.998 | locus YFR010W, strain ubp6, active compounds read low 1.01 | locus YGL078C, strain dbp3, active compounds read low 1.01 | locus YGL086W, strain mad1, active compounds read low 1 | locus YGL167C, strain pmr1, active compounds read low 0.975 | locus YGL173C, strain kem1, active compounds read low 0.984 | locus YGL227W, strain vid30, active compounds read low 0.975 | locus YGL240W, strain doc1, active compounds read low 0.949 | locus YGL248W, strain PDE1, active compounds read low 1.01 | locus YGL253W, strain hxk2, active compounds read low 1 | locus YGR078C, strain PAC10, active compounds read low 1.02 | locus YGR135W, strain pre9, active compounds read low 1 | locus YGR252W, strain gcn5, active compounds read low 0.993 | locus YHR013C, strain ard1, active compounds read low 1.02 | locus YHR027C, strain rpn1, active compounds read low 0.986 | locus YHR030C, strain SLT2, active compounds read low 1.01 and 0.939 | locus YHR079C, strain IRE1 (second series), active compounds read low 1 | locus YHR079C, strain IRE1, active compounds read low 0.946 | locus YHR094C, strain hxt1, active compounds read low 0.993 | locus YHR129C, strain ARP1, active compounds read low 1 | locus YHR142W, strain chs7, active compounds read low 0.993 | locus YHR200W, strain rpn10, active compounds read low 1 | locus YIL066C, strain RNR3, active compounds read low 1.01 | locus YIL073C, strain SPO22, active compounds read low 1.02 | locus YIL125W, strain kgd1, active compounds read low 0.998 | locus YIR030C, strain dcg1, active compounds read low 0.994 | locus YJL092W, strain hpr5, active compounds read low 0.978 | locus YJL095W, strain BCK1 (second series), active compounds read low 0.985 | locus YJL095W, strain BCK1, active compounds read low 0.986 and 0.943 | locus YJL115W, strain asf1, active compounds read low 0.965 | locus YJL129C, strain trk1, active compounds read low 0.973 | locus YJL134W, strain LCB3, active compounds read low 1 | locus YJL154C, strain vps35, active compounds read low 0.992 | locus YJL164C, strain tpk1, active compounds read low 0.985 | locus YJL166W, strain qcr8, active compounds read low 0.978 | locus YJL168C, strain set2, active compounds read low 0.997 | locus YJL187C, strain SWE1 (second series), active compounds read low 1.01 | locus YJL187C, strain SWE1, active compounds read low 0.97 | locus YJR043C, strain POL32, active compounds read low 1 | locus YJR066W, strain TOR1, active compounds read low 0.943
